Source: PubChem BioAssay (NCI)
The panel holds about 83,000 compounds, 20% with a hit somewhere; the sample as a whole holds those more often.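 For each line, cells grew in 96-well plates with the test compound present at a single concentration for 48 hours.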 Values without a mark were called inactive. Active and inactive are the calls of the source. The calls were made as follows: active = growth percent below 10; inactive = the rest.

How the values were obtained:
Assay in all cases: NCI-60 one-dose screen, 48 h (100 = growth as untreated, 0 = no growth, -100 = all killed)
Conditions in all cases: 10 µM unless noted
NCI-H23 lung = tested on: NCI-H23 lung
NCI-H226 lung = tested on: NCI-H226 lung
NCI-H322M lung = tested on: NCI-H322M lung
HOP-62 NSCLC = tested on: HOP-62 NSCLC
NCI-H522 lung = tested on: NCI-H522 lung
A549/ATCC NSCLC = tested on: A549/ATCC NSCLC
786-0 renal = tested on: 786-0 renal
COLO 205 colon = tested on: COLO 205 colon
DU-145 prostate = tested on: DU-145 prostate
K-562 leukemia = tested on: K-562 leukemia
MALME-3M melanoma = tested on: MALME-3M melanoma
MDA-MB-231 breast = tested on: MDA-MB-231 breast
RXF 393 renal = tested on: RXF 393 renal
SF-268 CNS = tested on: SF-268 CNS
SF-295 CNS = tested on: SF-295 CNS
SF-539 CNS = tested on: SF-539 CNS
UACC-257 melanoma = tested on: UACC-257 melanoma
M14 melanoma = tested on: M14 melanoma
NCI-H460 lung = tested on: NCI-H460 lung

SMILES | growth (NCI-H23 lung) | growth (NCI-H226 lung) | growth (NCI-H322M lung) [%] | growth (HOP-62 NSCLC) | growth (NCI-H522 lung) | growth (A549/ATCC NSCLC) | growth (786-0 renal) | growth (COLO 205 colon) | growth (DU-145 prostate) | growth (K-562 leukemia) | growth (MALME-3M melanoma) | growth (MDA-MB-231 breast) | growth (RXF 393 renal) | growth (SF-268 CNS) | growth (SF-295 CNS) | growth (SF-539 CNS) | growth (UACC-257 melanoma) | growth (M14 melanoma) | growth (NCI-H460 lung)
S=C(Cc1ccccc1)N1CCN(c2ccccc2Cl)CC1 | 100% | 96.9% | 96.3 | 105% | 88.2% | 95.1% | 96.7% | 109% | 102% | 89.8% | 95.2% | 100% | 117% | 95.2% | 90.7% | 105% | 110% | 99.1% | –
COc1cc(Cl)cc(-c2nn(C(=O)NCCN3CCOCC3)cc2-c2ccncc2)c1 | 84.9% | 99.7% | 104 | 56.7% | 18.3% | 60.7% | 61.8% | 42.3% | 86.1% | 28.1% | 70.2% | 82.1% | 76.3% | 80.9% | 52.7% | 68.4% | 81.7% | 62% | –
COc1cccc(NC(=O)OC(C)C)c1 | 98.7% | 107% | 99 | 103% | 90.9% | 94.7% | 104% | – | 103% | 88.1% | 94.5% | 116% | 109% | 108% | 108% | 106% | 108% | 112% | –
CCCCOc1nc2ccc(C)cc2cc1/C=C/C(=O)/C=C(O)/C=C/c1cc2cc(C)ccc2nc1OCCCC | 92% | 102% | 92 | 87.3% | 85% | 91.7% | 96.5% | 114% | 112% | 99.2% | 118% | 103% | 108% | 103% | 101% | 103% | 89.4% | – | –
CCOC(=O)C1OC2(CCCC2)OC1C(=O)OCC (configuration not stated) | 103% | 97.1% | 94.3 | 103% | 90.5% | 102% | 100% | 111% | 125% | 112% | 107% | 95.7% | 104% | 114% | 126% | 114% | 97.7% | 105% | –
COc1ccc(/C(C)=N/NC(=O)CSc2nc3ccccc3c(=O)n2CCc2ccc(S(N)(=O)=O)cc2)cc1 | 29.9% | 49% | 32.3 | -0.117% (active) | 9.28% (active) | -26.9% (active) | -68.1% (active) | 33.5% | 1.74% (active) | 30.4% | -21.4% (active) | -10.9% (active) | 29.7% | 28.3% | 28.5% | 14.4% | 25.9% | 38.4% | –
CCCCCN(CCCCC)C(=O)C(CCC(=O)O)NC(=O)c1ccc(Cl)c(Cl)c1 (configuration not stated) | 105% | 92.6% | 102 | 102% | 110% | 85% | 106% | 120% | 113% | 115% | 104% | 88.1% | 106% | 110% | 110% | 113% | 111% | 109% | –
COC(=O)OC1C(O[C@H]2C[C@H]3[C@@H]4CC=C5C[C@@H](O)CC[C@]5(C)[C@H]4CC[C@]3(C)[C@H]2[C@H](C)C(=O)CCC(C)C)OCC(O)C1OC1OCC(O)C(O)C1OC(=O)c1ccc(OC)cc1 (some centres not stated) | 27.9% | -8.65% (active) | 45.2 | -26.5% (active) | – | 1.81% (active) | -25% (active) | -52.4% (active) | 34.8% | -25.2% (active) | -6.07% (active) | 22.7% | -71.9% (active) | -6.22% (active) | -66.4% (active) | -58.1% (active) | -55.3% (active) | -58.5% (active) | -24.2% (active)
COc1cc(C2C(C#N)=C(N)Oc3cc4c(cc32)OCO4)cc2c1OCO2 (configuration not stated) | 8.48% (active) | 0.662% (active) | 44.8 | 28.2% | 5.81% (active) | 25.3% | 31.1% | -42.1% (active) | 6.37% (active) | – | 52.6% | 36.5% | -12.1% (active) | 40.3% | 9.43% (active) | 2.43% (active) | 66.4% | – | –
COc1ccc(-c2cc(-c3ccc(OC)cc3)c3sc(=O)[nH]c3n2)cc1 | 98% | 71% | 82.3 | 70.5% | – | 78.4% | 79.3% | 107% | 107% | 94.2% | 109% | 87.6% | 77.7% | 92.6% | 96.8% | 81.8% | 104% | 109% | 94%
CC(C)(C)OC[C@@H]1N=C(c2ccc(Br)cc2)Nc2nc3ccccn3c2C1=O | 71.5% | 78.1% | 84.8 | 54.5% | 33.4% | 51.6% | 94.2% | 62.7% | 82.7% | 25.3% | 51.5% | 61.5% | 61.6% | 74.3% | 30.9% | 75.7% | 62.3% | 46.4% | –
CCCCc1nc(Cl)c(C2CC(c3ccc(S(N)(=O)=O)cc3)=NN2c2cc(Cl)cc(Cl)c2)[nH]1 (configuration not stated) | 51.9% | 39% | 77.7 | 61.8% | 22.7% | 36.5% | 53.6% | 32.2% | 70.8% | 16% | 65.3% | 35.2% | 48.4% | 49.4% | 50.3% | 91.4% | 55.4% | 18.7% | –
O=C1Nc2ccc(Br)cc2/C1=N/c1nc(-c2ccccc2)cs1 | 92.4% | 75.7% | 88 | 53.8% | 71.4% | 80.3% | 85.2% | 94.7% | 89.3% | 82.4% | 101% | 77% | 91.7% | 79.5% | 102% | 98.6% | 78.2% | 87.5% | –
CC(C)CCSc1nc(-c2ccc(F)cc2)c(C#N)c(N2CCCCC2)n1 | 90.6% | 88.8% | 94.5 | 102% | – | 83.3% | 98.5% | 103% | 97% | 78.8% | 93.9% | 88% | 94.3% | 97.3% | 103% | 107% | 84.7% | – | –
CCN1C(=O)N(CC)C2C1NN=c1s/c(=C\c3ccco3)c(=O)n12 (configuration not stated) | 37.3% | 60% | 42.5 | 28.2% | -9.98% (active) | 25% | 25% | -19.8% (active) | 3.04% (active) | 11.5% | 55.8% | 43% | -2.28% (active) | 44% | 8.2% (active) | -1.22% (active) | 63% | 5.24% (active) | –
COc1cc(CN(CCC(O)N2CCCC2=O)Cc2ccc3c(c2)OCO3)cc(OC)c1OC (configuration not stated) | 108% | 104% | – | 103% | 95.4% | 106% | 94.1% | 120% | 108% | – | 109% | 110% | 121% | 106% | 91.5% | 100% | 109% | 95.8% | 106%
O=C(CSc1nc2c(n1Nc1ccccc1)-c1ccccc1SC2)Nc1nccs1 | 91.2% | 93.6% | 99.7 | 101% | – | 96.6% | 96.8% | – | 105% | 84.8% | 101% | 88.7% | 102% | 96.2% | 122% | 97.2% | 108% | 102% | –
